# Source: PubChem BioAssay (EPA / NIEHS)
# Values joined by “and” are separate entries in the source; they are usually repeats but may differ in a detail not shown here. Equal values may be shown once. Where a structure was tested more than once in an assay, its records may differ in their call. Active and inactive are the calls of the source. Rule for the calls: active = hit-call score of the fitted dose curve at least 0.9, where 1 is the maximum; inactive = score below 0.9.
# Read-out: solute carrier (SLCO1B1), SLCO1B1 (gene 10599)
# Experiment: LTEA_HepaRG_SLCO1B1: Life Technologies and Expression Analysis (LTEA) Assay for solute carrier (SLCO1B1) using HepaRG (AID 2283530)
# Conditions: mRNA level, 48 h; actives raise or lower the signal
# Protocol: LTEA_HepaRG is a cell based, multiplexed-readout assay that uses HepaRG, a human liver cell line, with measurements taken at 48 hours after chemical dosing on a 96-well plate.LTEA_HepaRG_SLCO1B1 is one of 102 assay component(s) measured in the LTEA HepaRG cell culture assay. It is a marker of NR mediated transport.Data from the assay component LTEA_HepaRG_SLCO1B1 was analyzed into 1 endpoint. This assay endpoint, LTEA_HepaRG_SLCO1B1, was analyzed with bidirectional fitting relative to DMSO as the negative control and baseline of activity. Using a type of inducible reporter, measures of mRNA induction for gain or loss-of-signal activity can be used to understand regulation of transcription factor activity. To generalize the intended target to other relatable targets, this assay endpoint is annotated to the transporter intended target family, where the subfamily is organic anion transporter.
# A total of 1060 chemcials from the ToxCast library were tested in eight-point concentration-response experiments. Cell culture and cytotoxicity assays were conducted at Thermo Fisher Scientific's Custom Services facility (Madison, WI). A single lot of human HepaRG cells (Thermo Fisher Scientific, Frederick, MD) was used for the cell culture experiments. 96-well format collagen type I coated plates of human HepaRG cells were prepared using established methods. Briefly, cryopreserved HepaRG cells were thawed, plated at a density of approximately 100,000 cells/well in HepaRG Thaw, Plate, and General Purpose media (HPRG770, Thermo Fisher Scientific), and incubated for 48 hours. 0.5% DMSO was selected as vehicle control to balance the requisite need of DMSO in HepaRG cultures to maintain differentiation (for example, baseline metabolism, proportions of hepatocytes vs. cholangiocytes), while enabling further hepatic receptor pathway activation (for example, PXR and CAR) in response to chemical exposure. 48 hours after plating, the culture medium was replaced with HepaRG Serum-Free Incudtion Media. Cells were exposed to each test chemical in duplicate and maintained in CO2 incubators for another 48 hours. Chemical plates were thawed to room temperature and 200x concentrations of treatment groups were prepared. 8-point conentration-reponse curves were made with the highest exposure at 100 uM, followed by half-log dilutions, all in 0.5% DMSO. Each test plate contained variouse controls, induction positive controls (1mM phenobarbital), cytotoxicity positive controls ([…] aflatoxin B1), vehicle controls (0.5% DMSO), and total lysis controls (0.5% DMSO). Cell morphology images were taken using an Essen IncuCyte FLR automated microscope, with six 96-well plates imaged in about 24 minutes. Images were captured and exported and JPEG files. Spent culture media was transfered to black-well plates for the LDH assay, and remaining media was sorted at -80 C for later use. Cells were treated with RLT buffer and frozen until shipped for gene expression analysis. Total RNA was isolated from the cell suspension in 75 uL of Buffer RLT (Qiagen, Germantown, MD 20874) by Quintiles/Expression Analysis (Durham, NC) using a custom isolation procedure. Total RNA from each plate well was transferred to a preamplification plate. Fluidigm's 96.96 Dynamic ArrayTM (Fluidigm, Amsterdam, the Netherlands) technology was used for gene expression analyses by quantitative reverse transcription polymerase chain reaction (qRT-PCR, performed by Quintiles/Expression Analysis, Durham, NC)89. Standard TaqManTM Assays (Applied Biosystems/ThermoFisher Scientific, Foster City, CA) were used to assess the expression of 93 genes selected based on their selectivity and sensitivity to important hepatic receptors known to be modulated by environmental chemicals; importance in human hepatocyte functionality; and hepatotoxicity. […]
SMILES,outcome,AC50
CCOC(=O)C(C)Oc1ccc(Oc2nc3ccc(Cl)cc3o2)cc1 (stereo not given),inactive,–
O=C(c1ccc(O)cc1O)c1ccc(O)cc1O,inactive,–
c1ccc2[nH]c(-c3cscn3)nc2c1,inactive,–
CCOC(=O)COc1cc(-n2ncc(C(F)(F)F)c(C)c2=O)c(F)cc1Cl,inactive,–
CC1(C)C(C=C(Cl)Cl)C1C(=O)OCc1cccc(Oc2ccccc2)c1 (stereo not given),inactive,–
COc1c(Cl)ccc(Cl)c1C(=O)O,inactive,–
CCCCCOC(=O)COc1cc(N2C(=O)C3=C(CCCC3)C2=O)c(F)cc1Cl,inactive,–
OB(O)O,inactive,–
COCCO,inactive,–
CCN(Cc1c(F)cccc1Cl)c1c([N+](=O)[O-])cc(C(F)(F)F)cc1[N+](=O)[O-],inactive,–
CSC(=O)c1cccc2nnsc12,inactive,–
CCOC(=O)c1ccc(O)cc1,inactive,–
CC(C)(c1ccc(O)cc1)c1ccc(O)cc1,inactive,9.92 µM (active)
O=C(O)c1ccccc1,inactive,–
N[C@@H](Cc1cc(I)c(Oc2ccc(O)c(I)c2)c(I)c1)C(=O)O,–,27.5 µM (active)
CCSC(=O)N(CC(C)C)CC(C)C,inactive,–
COC(=O)CSc1cc(N=c2sc(=O)n3n2CCCC3)c(F)cc1Cl,inactive,–
COC(=O)c1ccccc1C(=O)O,inactive,–
S=C(S)NCCNC(=S)S.[Mn+2].[S-]C([S-])=NCCN=C([S-])[S-].[Zn+2],–,1.25 µM (active) and 1.22 µM (active) and 1.54 µM (active)
N#CSCSc1nc2ccccc2s1,–,95.8 µM (active)

SMILES,outcome,AC50
CCCOC(=O)NCCCN(C)C,inactive,–
CC(C)CCCCCCc1ccc(O)cc1,inactive,–
C#CCOC(=O)[C@@H](C)Oc1ccc(Oc2ncc(Cl)cc2F)cc1,inactive,–
O=C(O)C1(C(=O)Nc2ccc(Cl)cc2Cl)CC1,–,77.1 µM (active)
COC(=O)c1ccc(I)cc1S(=O)(=O)NC(=O)Nc1nc(C)nc(OC)n1,inactive,–
CCCN(CCC)C(=O)SCC,inactive,–
O=C(Nc1ccc([N+](=O)[O-])cc1Cl)c1cc(Cl)ccc1O,–,3.28 µM (active)
CCCCOC(=O)[C@@H](C)Oc1ccc(Oc2ccc(C(F)(F)F)cn2)cc1,inactive,–
CCC(C)OC(=O)N1CCCCC1CCO (stereo not given),inactive,–
O=C(c1ccccc1)C1CCCCC1,inactive,–
C[C@]12C[C@H](O)[C@H]3[C@@H](CCC4=CC(=O)CC[C@@]43C)[C@@H]1CC[C@@H]2C(=O)CO,–,50 µM (active)
CCCOC(=O)c1ccc(C(=O)OCCC)nc1,inactive,–
CCOC(=O)C(C)Oc1ccc(Oc2cnc3cc(Cl)ccc3n2)cc1 (stereo not given),inactive,–
CCCCOCCOCCOCc1cc2c(cc1CCC)OCO2,–,8.47 µM (active)
CCN(CC)C(=O)c1cccc(C)c1,inactive,–
S=C([S-])NCCNC(=S)[S-].[Mn+2],–,3.85 µM (active)
CCOC(=O)NCCOc1ccc(Oc2ccccc2)cc1,–,93.4 µM (active)
CCCCC(CC)COC(=O)c1ccccc1C(=O)O (stereo not given),inactive,–
Oc1ccc(C(c2ccc(O)cc2)C(Cl)(Cl)Cl)cc1,inactive,–
